From PubChem
p53 reactivator = re-activators of mutant p53. H1299 p53-A138V BP100-luciferase reporter, luminescence, 24 h. Potency, µM (titrated, usually from 92.2 µM), usual class: activators. hit rate 0.063% among 320,000. AID 504706; note: nearly all actives have a fitted effect of over 45% in size
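H1299 (p53-null), stable ts p53-A138V + BP100-Luc; 1000 cells/well, Opti-MEM/10% FBS; cpd 4 pt, 1:5; 24 h, 37 deg C, 5% CO2; detection reagent 10 min RT; luminescence.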
BRCA1 expr act = BRCA1 expression activation; MCF7-BRCA1-FFLuc reporter, luminescence, 48 h; response scale: scaled: vehicle 0%, 10 µM genistein 100%; Potency, µM (series often up to 46.1 µM), usual class: activators; hit rate 1.1% among 380,000; note: nearly all actives have a fitted effect of over 80% in size
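MCF7-BRCA1-FFLuc cells, 2000/well in phenol-red-free MEM, attached 2 h then treated 48 h at 37 C. Luciferase luminescence read 15 min after reagent; normalized to genistein maximum activation (10microM) and DMSO, concentration-response fitted.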
VP16 counter = Gal4-VP16 reporter inhibition counter-screen; Drosophila S2 Gal4-VP16 UAS-luciferase, luminescence, 20 h; Potency, µM (series often up to 53.6 µM), actives largely listed as inhibitors; AID 2546; hit rate 3.5% among 310,000;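 note: Gal4-VP16 expression switched on by copper sulfate through the metallothionein promoter; nearly all actives have a fitted effect of over 50% in size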
RORgamma inh = blocks mouse ROR gamma transcriptional activity; P51450; Drosophila S2 Gal4-RORgamma UAS-luciferase reporter, 20 h; Potency, µM (top dose mostly 53.6 µM), actives largely listed as inhibitors; hit rate 5.4% among 310,000; AID 2551; note: nearly all actives have a fitted effect of over 60% in size
Target sequence (P51450 whole entry, looked up, the tested form may be a part): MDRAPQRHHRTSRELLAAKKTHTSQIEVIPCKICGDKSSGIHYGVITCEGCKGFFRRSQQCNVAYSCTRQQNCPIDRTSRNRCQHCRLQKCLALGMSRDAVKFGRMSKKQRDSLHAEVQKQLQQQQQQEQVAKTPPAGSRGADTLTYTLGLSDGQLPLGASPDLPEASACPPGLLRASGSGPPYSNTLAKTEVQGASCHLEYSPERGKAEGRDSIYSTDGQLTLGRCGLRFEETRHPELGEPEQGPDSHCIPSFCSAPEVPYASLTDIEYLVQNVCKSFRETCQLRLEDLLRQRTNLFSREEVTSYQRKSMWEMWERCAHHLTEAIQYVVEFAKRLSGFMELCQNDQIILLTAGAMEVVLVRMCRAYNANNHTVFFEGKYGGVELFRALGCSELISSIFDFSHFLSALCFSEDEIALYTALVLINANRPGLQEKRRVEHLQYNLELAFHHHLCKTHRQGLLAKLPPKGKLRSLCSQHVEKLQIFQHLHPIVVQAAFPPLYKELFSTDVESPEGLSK
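Using a luciferase readout, inhibitors were identified by reduced reporter activity in Drosophila cells coexpressing a copper-inducible Gal4–ROR gamma fusion and UAS-driven Photinus luciferase, incubated 20 hr after 700 uM copper sulfate.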
Giardia killer = Giardia lamblia killing. hit rate 0.15% among 340,000. AID 540267. Giardia lamblia trophozoite viability. activity change, % at 7.66 µM, hits read low; in the data active = activity change below about -80%; inconclusive = between about -30% and that limit;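 note: parasites exposed to compound for two days anaerobically before the ATP read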
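Compounds were tested on trophozoites seeded at 100 cells/well and held 48 hrs at 37 deg C anaerobically. An ATP-based luminescent kit measured the remaining live cells.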
ELG1 repair inh = blocks ELG1-dependent DNA repair in HEK293T cells | HEK293T ELG1-luciferase reporter, luminescence, 16 h; DNA damage induced by 5-fluorouridine | Potency, µM (highest dose often 46.1 µM), actives largely listed as inhibitors | hit rate 2.3% among 330,000; note: nearly all actives have a fitted effect of over 55% in size
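Step one: seed 2,000 cells per well. Step two: pin-transfer compound or DMSO alongside 5-fluorouridine. Step three: incubate 16 hr, 37 °C, 5% CO2. Step four: add ONE-Glo, wait 30 min, read luminescence.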
Hits are given with their value; [ ] = another dose, or the depositor's remark. A selection: hits, their analogues and other compounds. The true share with any hit is near 7.6%. Unless noted, calls come from the whole dose curve; as a rule, active = well fitted curve in the direction sought with a large enough effect; inconclusive = small, poorly fitted or top-dose-only effect, or another doubt; inactive = no such curve, though single readings can be large; an effect the other way counts as inactive or inconclusive.

Results for CCOc1ccc2oc(C(=O)NC3CCN(Cc4ccccc4)CC3)c(C)c2c1 ?
p53 reactivator: inactive; BRCA1 expr act: inactive; VP16 counter: inactive; RORgamma inh: inactive; Giardia killer: inactive; ELG1 repair inh: inconclusive

What do the screens show for `CC(C)=CCC/C(C)=C/C=N/NC(=O)c1ccccc1[N+](=O)[O-]`?
p53 reactivator: inactive; BRCA1 expr act: inactive; VP16 counter: 11µM; RORgamma inh: 6.3µM; Giardia killer: inactive; ELG1 repair inh: inactive

What do the screens show for `COC(=O)C1=NN(C(=O)c2cccc(Cl)c2)C(O)(C(C)(C)C)C1` (configuration not stated)?
p53 reactivator: inconclusive; BRCA1 expr act: inactive; VP16 counter: inconclusive; RORgamma inh: 5.01µM; Giardia killer: inactive; ELG1 repair inh: inactive

What do the screens show for `C[C@@H]1CC=C[C@H]2[C@H]1C(=O)N(Cc1ccccc1)[C@H]2c1ccc2ccccc2c1/C=C/c1ccccc1`?
p53 reactivator: inactive; BRCA1 expr act: inactive; VP16 counter: inactive; RORgamma inh: inactive; Giardia killer: inconclusive; ELG1 repair inh: inactive

How did O=C(Cc1ccccc1)Nc1nc2ccc(Cl)cc2c2nc(-c3ccco3)nn12 do in these assays?
VP16 counter: inactive; RORgamma inh: inactive

Results for CCOC(=O)c1nc(Nc2ccccc2C)c2ccccc2n1 ?
p53 reactivator: inactive; BRCA1 expr act: inactive; VP16 counter: inactive; RORgamma inh: inactive; Giardia killer: inactive; ELG1 repair inh: inactive

How did CCOC(=O)c1sc2nc(C)nc(N3CCCCC3C)c2c1C (configuration not stated) do in these assays?
p53 reactivator: inactive; BRCA1 expr act: inactive; VP16 counter: inactive; RORgamma inh: inactive; Giardia killer: inactive; ELG1 repair inh: inconclusive

How did O=C(Nc1ccc(-c2nc3ccccc3[nH]2)cc1)C1CCCO1 (configuration not stated) do in these assays?
p53 reactivator: inactive; BRCA1 expr act: inactive; VP16 counter: 7.08µM; RORgamma inh: inactive; Giardia killer: inconclusive; ELG1 repair inh: inconclusive

Results for C=CCC1(CC=C)CCCN1C(=O)c1cc(COc2ccc(C)nc2)on1 ?
p53 reactivator: inconclusive; BRCA1 expr act: inactive; VP16 counter: 8.9µM; RORgamma inh: inconclusive; Giardia killer: inactive; ELG1 repair inh: inconclusive

Results for CCOC(=O)c1c(C(F)(F)F)cc(-c2ccc(F)cc2)nc1C ?
p53 reactivator: inactive; BRCA1 expr act: inactive; VP16 counter: inactive; RORgamma inh: inactive; Giardia killer: inactive; ELG1 repair inh: inconclusive

Results for Cc1ccc2cc(NC(=O)Cc3ccccc3)ccc2n1 ?
p53 reactivator: inactive; BRCA1 expr act: 4.5µM; VP16 counter: inactive; RORgamma inh: inactive; Giardia killer: inconclusive; ELG1 repair inh: inconclusive

What do the screens show for `COc1ccccc1NC(=S)NCc1ccc2c(c1)cc(C)n2C`?
p53 reactivator: inactive; BRCA1 expr act: inactive; VP16 counter: inconclusive; RORgamma inh: 5.6µM; Giardia killer: inactive; ELG1 repair inh: inactive

How did S=c1[nH]nc(-c2ccc(Cl)cc2)n1/N=C/c1ccco1 do in these assays?
p53 reactivator: inactive; BRCA1 expr act: inactive; VP16 counter: inconclusive; RORgamma inh: 3.2µM; Giardia killer: inactive; ELG1 repair inh: inactive

How did O=C(Nc1cc(C(F)(F)F)ccc1Cl)c1ccncc1 do in these assays?
p53 reactivator: inactive; BRCA1 expr act: inactive; VP16 counter: inactive; RORgamma inh: inactive; Giardia killer: inactive; ELG1 repair inh: inactive

Results for CCn1c2ccccc2c2cc(Nc3cc(C)nc4ncnn34)ccc21 ?
p53 reactivator: inactive; BRCA1 expr act: inactive; VP16 counter: inconclusive; RORgamma inh: 20µM; Giardia killer: inactive; ELG1 repair inh: inconclusive

Results for CCN(CC)CCNCC1C(=O)O[C@@H]2C[C@@]3(C)CCC[C@H](C)C3=C[C@H]12 (some centres not stated) ?
p53 reactivator: inactive; BRCA1 expr act: inactive; VP16 counter: inactive; RORgamma inh: inactive; Giardia killer: inactive; ELG1 repair inh: inconclusive

What do the screens show for `Cc1ccsc1C(=O)C1CCCN(Cc2cccn2-c2ccc(Cl)cn2)C1` (configuration not stated)?
p53 reactivator: inactive; BRCA1 expr act: inactive; VP16 counter: inactive; RORgamma inh: inactive; Giardia killer: inactive; ELG1 repair inh: inactive

How did COc1ccc(OC)c(-n2nnnc2SCC(=O)Nc2ccc(C(=O)N3CCCCC3)cc2)c1 do in these assays?
p53 reactivator: inactive; BRCA1 expr act: inactive; VP16 counter: inactive; RORgamma inh: inactive; Giardia killer: inactive; ELG1 repair inh: 23µM

Results for CC(C)c1cc[n+](-c2nc([O-])sc2C=O)cc1 ?
p53 reactivator: inactive; BRCA1 expr act: inactive; VP16 counter: inactive; RORgamma inh: inactive; Giardia killer: inactive; ELG1 repair inh: inactive

How did CCCCCC(=O)Cc1cc(O)cc2c1C(=O)Oc1cc(O)c(C(=O)O)c(CCCCC)c1O2 do in these assays?
p53 reactivator: inactive; BRCA1 expr act: inactive; VP16 counter: inactive; RORgamma inh: inactive; Giardia killer: inactive; ELG1 repair inh: inactive

Results for CCOC(=O)c1c(C)[nH]c(N=Nc2ccc(C)cc2)c1C ?
p53 reactivator: inconclusive; BRCA1 expr act: inconclusive; VP16 counter: inconclusive; RORgamma inh: inconclusive; Giardia killer: inactive; ELG1 repair inh: inconclusive

What do the screens show for `Cc1cnn(CCC(=O)NNC(=S)Nc2ccccc2)c1`?
p53 reactivator: inactive; BRCA1 expr act: inactive; VP16 counter: 1.1µM; RORgamma inh: 0.1µM; Giardia killer: inactive; ELG1 repair inh: inactive

Results for N=C1/C(=C/c2cccn2Cc2ccc(F)cc2)C(=O)N=C2SC=CN12 ?
p53 reactivator: inactive; BRCA1 expr act: inactive; VP16 counter: inactive; RORgamma inh: 10µM; Giardia killer: inactive; ELG1 repair inh: inactive

What do the screens show for `COc1ccc2oc(C(=O)N3CCN(S(=O)(=O)c4cccc([N+](=O)[O-])c4)CC3)c(C)c2c1`?
p53 reactivator: inactive; BRCA1 expr act: inactive; VP16 counter: inactive; RORgamma inh: inactive; Giardia killer: inactive; ELG1 repair inh: 7.3µM

What do the screens show for `COc1ccc(NC(=O)c2ccc(C)cc2)cc1`?
BRCA1 expr act: inconclusive; VP16 counter: inconclusive; RORgamma inh: inactive[1.91 µM]; Giardia killer: inactive; ELG1 repair inh: inconclusive

Results for O=C1C2C(C(=O)N1/N=C/c1ccc(N3CCCCC3)o1)C1C=CC2C12CC2 (configuration not stated) ?
p53 reactivator: inconclusive; BRCA1 expr act: inactive; VP16 counter: 3.2µM; RORgamma inh: inactive; Giardia killer: inactive; ELG1 repair inh: inactive

What do the screens show for `COc1cc(OC)cc(C(=O)NNC(=O)c2ccc3ccccc3n2)c1`?
p53 reactivator: inconclusive; BRCA1 expr act: inactive; Giardia killer: inactive; ELG1 repair inh: inconclusive

How did COc1ccc(-n2cc(CN(C)CCO)c(-c3cccc(F)c3)n2)cc1 do in these assays?
p53 reactivator: inactive; BRCA1 expr act: inactive; VP16 counter: inactive; RORgamma inh: inactive; Giardia killer: inactive; ELG1 repair inh: inconclusive

What do the screens show for `COc1ccc(C(=O)Nc2ccc3c(c2)C(=O)c2ccccc2C3=O)cc1OC`?
p53 reactivator: inactive; BRCA1 expr act: inactive; VP16 counter: inactive; RORgamma inh: inactive; Giardia killer: inactive; ELG1 repair inh: inactive

What do the screens show for `S=C1NC(C23CC4CC(CC(C4)C2)C3)=CC(c2ccc3c(c2)OCO3)N1` (configuration not stated)?
p53 reactivator: inactive; BRCA1 expr act: inactive; VP16 counter: inconclusive; RORgamma inh: 0.71µM; Giardia killer: inactive; ELG1 repair inh: inactive

How did O=C1NC(=Nc2ccccc2)SC1Cc1cccc(Cl)c1Cl (configuration not stated) do in these assays?
p53 reactivator: inactive; BRCA1 expr act: inactive; VP16 counter: inconclusive; RORgamma inh: inconclusive; Giardia killer: inactive; ELG1 repair inh: inactive
